According to PubChem BioAssay (NCATS):
Inconclusive results are not listed. Entries that show only a call come without a potency. Active and inactive are the calls of the source. Calls follow the shape of the dose curve; as a rule, active = well fitted inhibition curve with a large enough effect; inconclusive = small, poorly fitted or top-dose-only effect; inactive = flat fitted curve, though single readings scatter.

Tests used:
Assay in all cases: qHTS profiling for inhibitors of Plasmodium falciparum proliferation (AID 504749); also: nearly all actives have a fitted effect of over 60% in size
Conditions in all cases: P. falciparum in erythrocytes, SYBR Green DNA, 72 h; series mostly up to 28.7 µM
CP215 = system: CP215
Method in brief: (§1)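 Fluorescence of SYBR Green-bound parasite DNA, read at 485/535 nm, served as the growth measure. Infected erythrocytes were cultured with compound 72 h; artemisinin (0.29 uM) and DMSO wells defined the normalization range.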

CP217 = system: CP217
Method in brief: as §1

CP237 = system: CP237
Method in brief: as §1

CP238 = system: CP238
Method in brief: as §1

CP247 = system: CP247
Method in brief: as §1

CP250 = system: CP250
Method in brief: as §1

CP252 = system: CP252
Method in brief: as §1

CP256 = system: CP256
Method in brief: as §1

CP260 = system: CP260
Method in brief: as §1

CP262 = system: CP262
Method in brief: as §1

CP265 = system: CP265
Method in brief: as §1

CP266 = system: CP266
Method in brief: as §1

CP268 = system: CP268
Method in brief: as §1

CP269 = system: CP269
Method in brief: as §1

CP286 = system: CP286
Method in brief: as §1

CP291 = system: CP291
Method in brief: as §1

CP297 = system: CP297
Method in brief: as §1

CP305 = system: CP305
Method in brief: as §1

CP315 = system: CP315
Method in brief: as §1

CP325 = system: CP325
Method in brief: as §1
Potency is read from the fitted curve at half-maximal effect.

| Compound | Potency (CP215) | Potency (CP217) | Potency (CP237) | Potency (CP238) | Potency (CP247) | Potency (CP250) | Potency (CP252) | Potency (CP256) | Potency (CP260) | Potency (CP262) | Potency (CP265) | Potency (CP266) | Potency (CP268) | Potency (CP269) | Potency (CP286) | Potency (CP291) | Potency (CP297) | Potency (CP305) | Potency (CP315) | Potency (CP325) |
| --- | --- | --- | --- | --- | --- | --- | --- | --- | --- | --- | --- | --- | --- | --- | --- | --- | --- | --- | --- | --- |
| Cc1cc(C(C)(C)C)c(O)c(C)c1CC1=NCCN1 | inactive | inactive | inactive | inactive | inactive | inactive | inactive | inactive | inactive | inactive | inactive | inactive | inactive | inactive | inactive | inactive | inactive | inactive | inactive | inactive |
| Cn1c(=O)c2c(ncn2C)n(C)c1=O | inactive | inactive | inactive | inactive | inactive | inactive | inactive | inactive | inactive | inactive | inactive | inactive | inactive | inactive | inactive | inactive | inactive | inactive | inactive | inactive |
| CC[N+](CC)(CC)CCOc1cccc(OCC[N+](CC)(CC)CC)c1OCC[N+](CC)(CC)CC | inactive | inactive | inactive | inactive | inactive | inactive | inactive | inactive | inactive | inactive | inactive | inactive | inactive | inactive | inactive | inactive | inactive | inactive | inactive | inactive |
| COc1ccccc1OCC(O)CN1CCN(CC(=O)Nc2c(C)cccc2C)CC1 (stereo unspecified) | inactive | inactive | inactive | inactive | inactive | inactive | inactive | inactive | inactive | inactive | inactive | inactive | inactive | inactive | inactive | inactive | inactive | inactive | inactive | inactive |
| CC(C)NCC(O)c1ccc(O)c(O)c1 (stereo unspecified) | inactive | inactive | inactive | inactive | inactive | inactive | inactive | inactive | inactive | inactive | inactive |  | inactive | inactive | inactive | inactive | inactive | inactive | inactive | inactive |
| Clc1ccccc1C(c1ccccc1)(c1ccccc1)n1ccnc1 | 1.14 µM (active) | 0.631 µM (active) | 0.398 µM (active) | 0.794 µM (active) | 0.891 µM (active) | 1.58 µM (active) | 0.891 µM (active) | 2 µM (active) | 1.41 µM (active) | 1.02 µM (active) | 0.708 µM (active) |  | 2.28 µM (active) | 0.907 µM (active) | 1.58 µM (active) | 2.03 µM (active) | 0.455 µM (active) | 5.1 µM (active) | 2.03 µM (active) | 1.81 µM (active) |
| CCOC(=O)c1ncn2c1CN(C)C(=O)c1cc(F)ccc1-2 | inactive | inactive | inactive | inactive | inactive | inactive | inactive | inactive | inactive | inactive | inactive |  | inactive | inactive | inactive | inactive | inactive | inactive | inactive | inactive |
| Cc1cn([C@H]2C[C@H](N=[N+]=[N-])[C@@H](CO)O2)c(=O)[nH]c1=O | inactive | inactive | inactive | inactive | inactive | inactive | inactive | inactive | inactive | inactive | inactive | inactive | inactive | inactive | inactive | inactive | inactive | inactive | inactive | inactive |
| CN(C)c1nc(N(C)C)nc(N(C)C)n1 | inactive | inactive | inactive | inactive | inactive | inactive | inactive | inactive | inactive | inactive | inactive | inactive | inactive | inactive | inactive | inactive | inactive | inactive | inactive | inactive |
| N[C@@H](Cc1c[nH]c2ccc(O)cc12)C(=O)O | inactive | inactive | inactive | inactive | inactive | inactive | inactive | inactive | inactive | inactive | inactive | inactive | inactive | inactive | inactive | inactive | inactive | inactive | inactive | inactive |
| CN1C(C(=O)Nc2ccccn2)=C(O)c2ccccc2S1(=O)=O | inactive | inactive | inactive | inactive | inactive | inactive | inactive | inactive | inactive | inactive | inactive | inactive | inactive | inactive | inactive | inactive | inactive | inactive | inactive | inactive |
| Cc1cnc(C(=O)NCCc2ccc(S(=O)(=O)NC(=O)NC3CCCCC3)cc2)cn1 | inactive | inactive | inactive | inactive | inactive | inactive | inactive | inactive | inactive | inactive | inactive | inactive | inactive | inactive | inactive | inactive | inactive | inactive | inactive | inactive |
| CC(=O)OCC(CCn1cnc2cnc(N)nc21)COC(C)=O | inactive | inactive | inactive | inactive | inactive | inactive | inactive | inactive | inactive | inactive | inactive |  | inactive | inactive | inactive | inactive | inactive | inactive | inactive | inactive |
| CC(C)NCC(O)COc1ccc(CCOCC2CC2)cc1 (stereo unspecified) | inactive | inactive | inactive | inactive | inactive | inactive | inactive | inactive |  | inactive |  | inactive | inactive |  | inactive | inactive | inactive | inactive | inactive | inactive |
| O=C1N(c2ccccc2)c2ccccc2C1(Cc1ccncc1)Cc1ccncc1 | inactive | inactive |  | inactive | inactive | inactive | inactive | inactive | inactive | inactive | inactive | inactive | inactive | inactive | inactive | inactive |  | inactive | inactive | inactive |
| COC(=O)Nc1nc2ccc(C(=O)c3cccs3)cc2[nH]1 | inactive | inactive | inactive | inactive | inactive | inactive | inactive | inactive |  | inactive | inactive | inactive | inactive | inactive | inactive | inactive | inactive | inactive | inactive | inactive |

| Compound | Potency (CP215) | Potency (CP217) | Potency (CP237) | Potency (CP238) | Potency (CP247) | Potency (CP250) | Potency (CP252) | Potency (CP256) | Potency (CP260) | Potency (CP262) | Potency (CP265) | Potency (CP266) | Potency (CP268) | Potency (CP269) | Potency (CP286) | Potency (CP291) | Potency (CP297) | Potency (CP305) | Potency (CP315) | Potency (CP325) |
| --- | --- | --- | --- | --- | --- | --- | --- | --- | --- | --- | --- | --- | --- | --- | --- | --- | --- | --- | --- | --- |
| CC#C[C@]1(O)CC[C@H]2[C@@H]3CCC4=CC(=O)CCC4=C3[C@@H](c3ccc(N(C)C)cc3)C[C@@]21C | 12 µM (active) | 11.2 µM (active) | 11.2 µM (active) |  | 8.91 µM (active) |  |  |  |  |  |  |  | 16.9 µM (active) | 13.5 µM (active) |  | 16.9 µM (active) | 12 µM (active) | 12 µM (active) |  |  |
| O=C(c1ccc(OCCN2CCCCC2)cc1)c1c(-c2ccc(O)cc2)sc2cc(O)ccc12 | 19 µM (active) |  | 3.55 µM (active) |  | 7.08 µM (active) |  |  |  | 3.16 µM (active) | inactive |  |  | 10.7 µM (active) |  | 3.55 µM (active) |  | 12 µM (active) |  | 19 µM (active) |  |
| CC1(CN2CCC(n3c(=O)[nH]c4ccccc43)CC2)OCc2ccccc2-n2cccc21 (stereo unspecified) |  |  |  |  |  |  |  |  |  | inactive |  | inactive |  |  |  |  |  |  | inactive | inactive |
| Clc1ccc2c(c1)C(N1CCNCC1)=Nc1ccccc1O2 |  |  | 7.08 µM (active) |  |  | inactive |  |  |  | inactive |  | inactive | inactive | inactive |  | inactive |  | inactive | inactive | inactive |
| CC[C@@]1(O)C(=O)OCc2c1cc1n(c2=O)Cc2cc3c(CN(C)C)c(O)ccc3nc2-1 | 6.01 µM (active) |  | 8.91 µM (active) |  |  | 4.47 µM (active) |  |  | 6.31 µM (active) |  | 6.31 µM (active) | inactive |  |  | 5.62 µM (active) | 4.78 µM (active) | 7.57 µM (active) |  |  |  |
| COc1ccc2[nH]cc(CCNC(C)=O)c2c1 |  | inactive | inactive | inactive | inactive | inactive | inactive | inactive | inactive | inactive | inactive | inactive | inactive | inactive | inactive | inactive | inactive | inactive |  | inactive |
| CCOC(=O)Nc1ccc(NCc2ccc(F)cc2)nc1N |  | 10 µM (active) | 10 µM (active) |  | 12.6 µM (active) |  | 8.91 µM (active) | 10 µM (active) | 11.2 µM (active) | 12 µM (active) | 11.2 µM (active) |  |  |  | 8.91 µM (active) |  |  |  |  |  |
| OCCN1CCN(CCCN2c3ccccc3Sc3ccc(C(F)(F)F)cc32)CC1 | 13.5 µM (active) | 10 µM (active) | 12.6 µM (active) | 8.91 µM (active) | 11.2 µM (active) | 12.6 µM (active) | 10 µM (active) | 3.16 µM (active) | 7.94 µM (active) | 5.36 µM (active) | 11.2 µM (active) |  | 13.5 µM (active) | 6.01 µM (active) | 2.51 µM (active) | 8.49 µM (active) |  | 9.53 µM (active) | 12 µM (active) | 6.75 µM (active) |
| Nc1nc2c(ncn2COC(CO)CO)c(=O)[nH]1 |  | inactive | inactive | inactive | inactive | inactive | inactive | inactive | inactive | inactive | inactive |  | inactive | inactive | inactive | inactive |  | inactive | inactive | inactive |
| CCC1(c2ccccc2)C(=O)NCNC1=O | inactive | inactive | inactive | inactive | inactive | inactive | inactive | inactive |  |  | inactive | inactive | inactive | inactive | inactive | inactive | inactive | inactive | inactive | inactive |
| CNCCCC12CCC(c3ccccc31)c1ccccc12 | inactive | inactive |  | inactive | inactive | inactive | inactive | inactive |  | inactive |  | inactive | inactive |  |  |  |  | inactive | inactive | inactive |
| CC(C)C(=O)Nc1ccc([N+](=O)[O-])c(C(F)(F)F)c1 | inactive | inactive | inactive | inactive |  | inactive | inactive | inactive | inactive | inactive | inactive | inactive | inactive | inactive | inactive | inactive | inactive | inactive | inactive | inactive |
| CN(Cc1cnc2nc(N)nc(N)c2n1)c1ccc(C(=O)N[C@@H](CCC(=O)O)C(=O)O)cc1 | inactive |  | 0.1 µM (active) |  |  | 0.178 µM (active) | inactive |  | 0.158 µM (active) | inactive |  | inactive | inactive | inactive | 0.158 µM (active) | inactive | inactive | inactive | inactive | inactive |
| O=c1[nH]cc(F)c(=O)[nH]1 | inactive |  |  |  | 8.91 µM (active) |  |  |  |  | inactive |  | inactive |  |  |  |  |  |  |  |  |
| CC(C)(Oc1ccc(C2CC2(Cl)Cl)cc1)C(=O)O (stereo unspecified) | inactive | inactive | inactive | inactive | inactive | inactive | inactive | inactive | inactive |  | inactive | inactive | inactive | inactive | inactive | inactive | inactive | inactive | inactive | inactive |
